# Where “and” joins values, the source holds several entries; their conditions need not be identical. Equal values may be shown once. Records with an inconclusive call do not appear. Entries that show only a call come without a potency. Calls of active or inactive are those of the source. Unless noted, calls come from the whole dose curve; as a rule, active = well fitted curve in the direction sought with a large enough effect in the repeat runs; inconclusive = weak or mixed curves; inactive = no such curve, though single readings can be large; an effect the other way counts as inactive or inconclusive.
# Tests used:
# [1] = qHTS assay to identify small molecule antagonists of the thyroid receptor (TR) signaling pathway - cell viability counter screen (AID 743064); note: nearly all actives have a fitted effect of over 50% in size
# Method in brief: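 Counter screen for cytotoxicity: compound plus T3 (1 nM final) on GH3.TRE-Luc cells, 23.5 h at 37 °C, then fluorescence viability readout with CellTiter-Fluor.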
# [2] = qHTS assay to identify small molecule antagonists of the thyroid receptor (TR) signaling pathway (AID 743065); note: series mostly up to about 70 µM; nearly all actives have a fitted effect of over 55% in size
# Method in brief: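 Antagonism measured as loss of luciferase signal in GH3 cells stably carrying a TRE-luciferase reporter, co-treated with compound and T3 (1 nM final) for 23.5 h at 37 C. Viability was read in the same well by CellTiter-Fluor.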
# [3] = system: thyroid hormone receptor (rat, GH3 cells); experiment: qHTS assay to identify small molecule agonists of the thyroid receptor (TR) signaling pathway (AID 743066; calls by dose curve)
# [4] = biological target: Estrogen receptor (Homo sapiens) (UniProt P03372); experiment: qHTS assay to identify small molecule antagonists of the estrogen receptor alpha (ER-alpha) signaling pathway (AID 743069; active = well fitted curve in the direction sought with a large enough effect in the signal ratio in the repeat runs, not every such curve was filed as active; the % refers to the signal ratio)
# Estrogen receptor (Homo sapiens), sequence (P03372 whole entry, looked up): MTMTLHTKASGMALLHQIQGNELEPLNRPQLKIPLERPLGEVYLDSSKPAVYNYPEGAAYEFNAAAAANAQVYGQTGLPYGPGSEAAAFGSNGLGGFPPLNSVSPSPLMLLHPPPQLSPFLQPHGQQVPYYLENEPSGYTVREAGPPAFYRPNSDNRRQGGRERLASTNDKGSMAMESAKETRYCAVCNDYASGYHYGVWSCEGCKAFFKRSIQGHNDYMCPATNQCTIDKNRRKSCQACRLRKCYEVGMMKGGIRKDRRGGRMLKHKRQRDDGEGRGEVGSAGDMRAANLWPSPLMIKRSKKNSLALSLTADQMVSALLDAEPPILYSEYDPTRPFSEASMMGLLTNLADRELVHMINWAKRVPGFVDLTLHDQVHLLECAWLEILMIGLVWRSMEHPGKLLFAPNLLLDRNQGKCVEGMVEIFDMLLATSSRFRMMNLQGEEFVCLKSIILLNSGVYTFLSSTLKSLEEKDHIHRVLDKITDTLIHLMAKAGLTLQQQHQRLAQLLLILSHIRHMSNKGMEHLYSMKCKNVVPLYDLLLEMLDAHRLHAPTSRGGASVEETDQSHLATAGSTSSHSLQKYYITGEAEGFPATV
# Method in brief: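 ER-alpha-UAS-bla GripTite HEK293 line; 2% charcoal-stripped FBS overnight; plated, 4 hr 37C/5% CO2; cpd in DMSO + 17beta-estradiol, 18 hr 37C; LiveBLAzer B/G FRET substrate 2 hr RT; fluorescence intensity.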
# [5] = qHTS assay to identify small molecule antagonists of the estrogen receptor alpha (ER-alpha) signaling pathway - cell viability counter screen (AID 743074; calls by dose curve;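 note: HEK293 cells carrying ER-alpha-UAS-bla reporter stimulated with 17beta-estradiol; nearly all actives have a fitted effect of over 45% in size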)
# [6] = biological target: Estrogen receptor (Homo sapiens) (UniProt P03372); experiment: qHTS assay to identify small molecule agonists of the estrogen receptor alpha (ER-alpha) signaling pathway (AID 743075; calls by dose curve;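 note: HEK293 GripTite cells with ER-alpha and UAS-driven beta-lactamase reporter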)
# [7] = biological target: Estrogen receptor (Homo sapiens) (UniProt P03372); experiment: qHTS assay to identify small molecule agonists of the estrogen receptor alpha (ER-alpha) signaling pathway using the BG1 cell line (AID 743079); note: nearly all actives have a fitted effect of over 20% in size; note: potency is the fitted concentration of half-maximal effect
# [8] = qHTS assay to identify small molecule antagonists of the estrogen receptor alpha (ER-alpha) signaling pathway using the BG1 cell line (AID 743080; calls by dose curve;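 note: BG1 cells stimulated with 17beta-estradiol alongside compound; series mostly up to about 70 µM; nearly all actives have a fitted effect of over 25% in size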)
# Method in brief: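 Readout is ONE-Glo luminescence, taken 30 min at room temperature after reagent addition, preceded by a CellTiter-Fluor viability read; BG1-Luc-4E2 cells had received compound and 17beta-estradiol for 21.5 h at 37 C.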
# [9] = qHTS assay to identify small molecule antagonists of the estrogen receptor alpha (ER-alpha) signaling pathway using the BG1 cell line - cell viability counter screen (AID 743081);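 note: compound given together with 17beta-estradiol as the ER stimulus; series mostly up to about 70 µM; nearly all actives have a fitted effect of over 45% in size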
# [10] = biological target: Aromatase (Homo sapiens) (UniProt P11511); experiment: qHTS assay to identify aromatase inhibitors (AID 743083); note: series mostly up to about 70 µM; nearly all actives have a fitted effect of over 55% in size
# Aromatase (Homo sapiens), sequence (P11511 whole entry, looked up): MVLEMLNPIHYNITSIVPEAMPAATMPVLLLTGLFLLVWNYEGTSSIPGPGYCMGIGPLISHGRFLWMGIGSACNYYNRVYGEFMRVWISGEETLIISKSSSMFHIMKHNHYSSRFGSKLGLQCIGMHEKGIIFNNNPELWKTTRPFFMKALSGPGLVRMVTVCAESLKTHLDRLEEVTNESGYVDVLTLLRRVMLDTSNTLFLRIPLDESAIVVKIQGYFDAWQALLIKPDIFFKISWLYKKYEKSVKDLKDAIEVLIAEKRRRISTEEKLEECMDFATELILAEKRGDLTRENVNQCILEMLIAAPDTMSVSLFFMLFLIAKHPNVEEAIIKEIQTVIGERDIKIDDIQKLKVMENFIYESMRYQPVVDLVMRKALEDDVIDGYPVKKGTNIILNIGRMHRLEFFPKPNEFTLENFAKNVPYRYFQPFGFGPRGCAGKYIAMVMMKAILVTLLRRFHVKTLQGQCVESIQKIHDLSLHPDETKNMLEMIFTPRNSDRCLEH
# [11] = qHTS assay to identify aromatase inhibitors - cell viability counter screen (AID 743084);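 note: cells stimulated with testosterone during compound exposure; nearly all actives have a fitted effect of over 55% in size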
# [12] = biological target: Aryl hydrocarbon receptor (Homo sapiens) (UniProt P35869); experiment: qHTS assay to identify small molecule that activate the aryl hydrocarbon receptor (AhR) signaling pathway (AID 743085); note: nearly all actives have a fitted effect of over 15% in size; note: potency is the fitted concentration of half-maximal effect;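 for activation: HG2L7.5c1 human HepG2 liver cells with stably integrated DRE-driven firefly reporter; series mostly up to about 70 µM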
# Aryl hydrocarbon receptor (Homo sapiens), sequence (P35869 whole entry, looked up): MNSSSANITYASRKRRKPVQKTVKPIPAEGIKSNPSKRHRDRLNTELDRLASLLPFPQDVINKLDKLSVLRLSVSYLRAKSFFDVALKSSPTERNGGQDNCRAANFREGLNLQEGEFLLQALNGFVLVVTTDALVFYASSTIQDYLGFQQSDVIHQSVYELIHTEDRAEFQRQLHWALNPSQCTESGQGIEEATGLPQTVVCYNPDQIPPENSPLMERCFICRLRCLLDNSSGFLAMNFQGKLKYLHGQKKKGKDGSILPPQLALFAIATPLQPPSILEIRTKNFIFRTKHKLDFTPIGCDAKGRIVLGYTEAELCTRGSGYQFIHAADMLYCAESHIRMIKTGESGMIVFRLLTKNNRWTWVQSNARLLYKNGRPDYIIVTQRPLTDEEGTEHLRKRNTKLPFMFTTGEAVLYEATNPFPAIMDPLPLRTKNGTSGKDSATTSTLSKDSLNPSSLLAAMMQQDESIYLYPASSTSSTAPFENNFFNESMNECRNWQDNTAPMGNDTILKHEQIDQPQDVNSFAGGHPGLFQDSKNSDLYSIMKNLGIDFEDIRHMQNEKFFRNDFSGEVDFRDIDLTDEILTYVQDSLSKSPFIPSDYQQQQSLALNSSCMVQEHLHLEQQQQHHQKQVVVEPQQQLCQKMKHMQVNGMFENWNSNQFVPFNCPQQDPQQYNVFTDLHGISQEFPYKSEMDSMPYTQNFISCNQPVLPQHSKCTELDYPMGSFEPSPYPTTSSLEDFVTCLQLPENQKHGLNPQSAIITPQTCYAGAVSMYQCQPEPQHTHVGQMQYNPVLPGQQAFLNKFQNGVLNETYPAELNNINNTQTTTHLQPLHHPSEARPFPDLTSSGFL
# Method in brief: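 Measured in HG2L7.5c1 cells: CellTiter-Fluor signal (30 min incubation, 37C) for viability, then luciferase luminescence (30 min, room temperature). Compound contact time was 24 h at 37C, following a 5 h pre-incubation.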
# [13] = qHTS assay to identify small molecule that activate the aryl hydrocarbon receptor (AhR) signaling pathway - cell viability counter screen (AID 743086);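 note: HepG2 liver cells carrying the AhR DRE luciferase reporter; series mostly up to about 70 µM; nearly all actives have a fitted effect of over 45% in size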
# Method in brief: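 Cytotoxicity counter screen: CellTiter-Fluor signal (30 min, 37 C) in 4000 HepG2 cells/well carrying the DRE-luciferase reporter, following 24 h compound exposure at 37 C.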
# [14] = biological target: Peroxisome proliferator-activated receptor gamma (Homo sapiens) (UniProt P37231); experiment: qHTS assay to identify small molecule agonists of the peroxisome proliferator-activated receptor gamma (PPARg) signaling pathway (AID 743094; active = well fitted activation curve with a large enough effect in the signal ratio in the repeat runs, not every such curve was filed as active; the % refers to the signal ratio)
# Peroxisome proliferator-activated receptor gamma (Homo sapiens), sequence (P37231 whole entry, looked up): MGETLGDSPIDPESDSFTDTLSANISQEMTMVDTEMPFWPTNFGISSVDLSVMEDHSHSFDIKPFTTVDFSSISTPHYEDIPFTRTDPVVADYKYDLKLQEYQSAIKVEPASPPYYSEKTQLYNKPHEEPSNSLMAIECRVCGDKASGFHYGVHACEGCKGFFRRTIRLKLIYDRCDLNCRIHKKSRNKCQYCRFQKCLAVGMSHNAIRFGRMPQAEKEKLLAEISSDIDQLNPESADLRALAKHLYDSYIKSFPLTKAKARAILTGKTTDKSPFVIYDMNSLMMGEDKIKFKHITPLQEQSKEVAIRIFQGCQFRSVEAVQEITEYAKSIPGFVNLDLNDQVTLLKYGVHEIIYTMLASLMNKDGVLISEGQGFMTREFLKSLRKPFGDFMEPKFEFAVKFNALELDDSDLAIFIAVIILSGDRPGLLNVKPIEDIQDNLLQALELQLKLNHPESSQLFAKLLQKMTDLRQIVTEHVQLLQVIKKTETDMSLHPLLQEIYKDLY
# Method in brief: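 Compounds dissolved in DMSO were added to PPARg UAS-bla HEK293H cells for 17 h at 37C, and reporter expression was quantified by fluorescence intensity after 1 h with LiveBLAzer B/G FRET substrate.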
# [15] = biological target: Peroxisome proliferator-activated receptor gamma (Homo sapiens) (UniProt P37231); experiment: qHTS assay to identify small molecule antagonists of the peroxisome proliferator-activated receptor gamma (PPARg) signaling pathway (AID 743191; calls by dose curve; note: series mostly up to about 63 µM; nearly all actives have a fitted effect of over 30% in size)
# Method in brief: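 Beta-lactamase reporter under UAS control in HEK293H PPARg-bla cells; compound treatment 17 h at 37C. Read-out: fluorescence intensity after 1 h room-temperature incubation with LiveBLAzer B/G FRET substrate.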
# [16] = qHTS assay for small molecule agonists of the antioxidant response element (ARE) signaling pathway - cell viability counter screen (AID 743203; calls by dose curve; note: nearly all actives have a fitted effect of over 55% in size)
# Method in brief: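 Following 16 hrs of compound treatment at 37C, HepG2 cells with an ARE-controlled beta-lactamase gene were lysed with CellTiter-Glo. Luminescence was read after 30 min at room temperature.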
# [17] = qHTS assay for small molecule activators of the heat shock response signaling pathway - cell viability counter screen (AID 743209); note: nearly all actives have a fitted effect of over 50% in size
# Method in brief: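 Readout: CellTiter-Glo luminescence, 30 min at room temperature. System: HSE-bla HeLa cells, 1500/well, plated overnight. Treatment: compounds in DMSO, 5 h at 37 C.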
# [18] = qHTS assay for small molecule activators of the heat shock response signaling pathway (AID 743210; active = well fitted activation curve with a large enough effect in the signal ratio in the repeat runs, with a control signal flat, not every such curve was filed as active; the % refers to the signal ratio;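 note: HeLa cells with beta-lactamase reporter driven by heat shock elements; series mostly up to about 63 µM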)
# Method in brief: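 HeLa HSE-bla cells, overnight plating; cpd in DMSO 5 h, 37 C; LiveBLAzer B/G FRET substrate 2.5 h RT; fluorescence intensity read.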
# [19] = qHTS assay to identify small molecule antagonists of the peroxisome proliferator-activated receptor gamma (PPARg) signaling pathway - cell viability counter screen (AID 743194); note: nearly all actives have a fitted effect of over 55% in size
# Method in brief: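 Viability was measured as CellTiter-Glo luminescence in GeneBLAzer PPARg UAS-bla HEK293H cells. These cells had been exposed 17 h at 37 C to compounds together with rosiglitazone at 50 nM final, with the beta-lactamase readout taken in the same wells.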
# [20] = qHTS assay for small molecule agonists of the antioxidant response element (ARE) signaling pathway (AID 743202; active = well fitted activation curve with a large enough effect in the signal ratio in the repeat runs, not every such curve was filed as active; the % refers to the signal ratio; note: potency is the fitted concentration of half-maximal effect)
# Method in brief: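 Quantitative high-throughput format in HepG2 cells bearing an integrated ARE-beta-lactamase reporter. Compound exposure lasted 16 h at 37 C, and fluorescence was read 2 h after adding LiveBLAzer B/G substrate at room temperature.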
SMILES,Potency [1],Potency [2],Potency [3],Potency [4],outcome [5],Potency [6],Potency [7],Potency [8],outcome [9],Potency [10],Potency [11],Potency [12],Potency [13],outcome [14],outcome [15],outcome [16],outcome [17],outcome [18],Potency [19],Potency [20]
Oc1cc(O)c2c(c1)O[C@H](c1ccc(O)c(O)c1)[C@H](O)C2,inactive,inactive,inactive,inactive,inactive,inactive,inactive,inactive,inactive,inactive,inactive,inactive,inactive,inactive,inactive,inactive,inactive,inactive,,
C=CCn1c(=O)n([C@@H]2O[C@H](CO)[C@@H](O)[C@H]2O)c2nc(N)[nH]c(=O)c21,inactive,inactive,inactive,inactive,inactive,inactive,inactive,inactive,inactive,inactive,inactive,inactive,inactive,inactive,,inactive,inactive,,inactive,inactive
CCCCNc1ccccc1,inactive,inactive,inactive,inactive,inactive,inactive,inactive,inactive,inactive,inactive,inactive,inactive,inactive,inactive,inactive,inactive,inactive,inactive,inactive,inactive
COCCOC(=O)CC#N,inactive,inactive,inactive,inactive,inactive,inactive,inactive,inactive,inactive,inactive,inactive,inactive,inactive,inactive,,inactive,inactive,inactive,inactive,inactive
COCc1ccc(COC)cc1,inactive,inactive,inactive,inactive,inactive,inactive,inactive,inactive,inactive,inactive,inactive,inactive,inactive,inactive,inactive,inactive,inactive,inactive,inactive,inactive
C[N+](C)(C)CC[N+]1(C)Cc2c(Cl)c(Cl)c(Cl)c(Cl)c2C1,inactive,inactive,inactive,inactive,inactive,inactive,inactive,inactive,inactive,inactive,inactive,inactive,inactive,inactive,inactive,inactive,inactive,inactive,inactive,
CCN(CC)S(=O)(=O)c1ccc(C(=O)O)cc1,inactive,inactive,inactive,inactive,inactive,inactive,inactive,inactive,inactive,inactive,inactive,inactive,,inactive,,inactive,inactive,inactive,inactive,inactive
CCC(C(=O)NC(N)=O)c1ccccc1 (centres undefined),inactive,inactive,inactive,inactive,inactive,inactive,inactive,,inactive,inactive,inactive,inactive,,inactive,inactive,,inactive,inactive,inactive,
Nc1ccc2cc(S(=O)(=O)O)ccc2c1,inactive,inactive,inactive,inactive,inactive,inactive,inactive,,inactive,inactive,inactive,inactive,,,,inactive,inactive,inactive,inactive,
NC(=O)Nc1nc2ccccc2[nH]1,inactive,inactive,inactive,inactive,inactive,inactive,inactive,,inactive,inactive,inactive,,inactive,inactive,inactive,inactive,inactive,,inactive,
C1COCCO1,inactive,inactive,inactive,inactive,inactive,inactive,inactive,,inactive,inactive,inactive,inactive,inactive,inactive,inactive,inactive,inactive,inactive,inactive,
[O-][N+](=Nc1ccccc1)c1ccccc1,inactive,inactive,inactive,inactive,inactive,inactive,15 µM (active) and 54.5 µM (active),,inactive,inactive,inactive,30.6 µM (active),,inactive,,inactive,inactive,inactive,inactive,6.86 µM (active)
C=C(C)C(=O)OCCC(C)OC(=O)C(=C)C (centres undefined),inactive,inactive,inactive,inactive,inactive,inactive,inactive,,inactive,inactive,inactive,,inactive,inactive,inactive,inactive,inactive,inactive,inactive,
CC(C)CCCCCCN,inactive,inactive,inactive,inactive,inactive,inactive,inactive,inactive,inactive,inactive,,inactive,inactive,inactive,inactive,inactive,inactive,inactive,inactive,inactive
c1ccc(CCCc2ccccn2)cc1,inactive,inactive,inactive,inactive,inactive,inactive,,,inactive,inactive,inactive,,inactive,inactive,inactive,inactive,inactive,inactive,inactive,
Nc1cc(N)cc(C(=O)O)c1,inactive,inactive,inactive,inactive,inactive,inactive,inactive,,inactive,inactive,inactive,inactive,inactive,inactive,inactive,inactive,inactive,inactive,inactive,

# — PubChem BioAssay (Tox21)
